Sampled rows, rich in hits. Any-hit rate of the full collection: about 2.9%.
TSHR antag – Antagonists of the Thyroid Stimulating Hormone Receptor: HTS campaign; TSHR-expressing cells, TSH-stimulated cAMP HTRF, 2 h; stronger effect = lower value; activity change, negative = inhibition, % at 11.5 µM; 0.2% of 330,000 active; AID 504810, 2011;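 active = activity change below a set negative limit, meaning inhibition stronger than a set level, cut at about -70% in these data; inconclusive = activity change between two set negative limits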
Target sequence (P16473 whole entry, looked up): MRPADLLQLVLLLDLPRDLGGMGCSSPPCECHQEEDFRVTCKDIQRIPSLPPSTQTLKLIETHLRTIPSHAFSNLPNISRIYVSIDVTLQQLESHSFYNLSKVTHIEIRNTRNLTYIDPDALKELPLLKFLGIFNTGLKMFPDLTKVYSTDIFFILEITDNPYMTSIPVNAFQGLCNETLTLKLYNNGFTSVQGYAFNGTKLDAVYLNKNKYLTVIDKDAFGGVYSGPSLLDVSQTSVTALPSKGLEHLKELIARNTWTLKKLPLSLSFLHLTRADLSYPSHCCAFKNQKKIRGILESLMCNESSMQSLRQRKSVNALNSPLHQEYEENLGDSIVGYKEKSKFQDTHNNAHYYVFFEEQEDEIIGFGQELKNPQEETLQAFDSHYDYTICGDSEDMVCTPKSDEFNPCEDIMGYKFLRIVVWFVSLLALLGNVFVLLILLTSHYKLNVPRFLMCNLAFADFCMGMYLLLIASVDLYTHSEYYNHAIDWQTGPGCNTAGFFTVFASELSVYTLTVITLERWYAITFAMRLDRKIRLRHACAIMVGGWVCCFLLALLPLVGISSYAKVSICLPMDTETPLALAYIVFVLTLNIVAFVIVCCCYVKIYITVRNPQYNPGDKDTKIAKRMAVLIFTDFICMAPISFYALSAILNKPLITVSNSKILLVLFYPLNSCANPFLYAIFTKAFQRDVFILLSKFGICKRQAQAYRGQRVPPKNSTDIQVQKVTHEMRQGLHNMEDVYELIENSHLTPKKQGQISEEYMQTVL
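Competitive HTRF cAMP read-out (cryptate anti-cAMP antibody, cAMP-d2; 30 min, room temperature) in freshly harvested TSHR cells. Compounds added before TSH at EC80 (4nM final), followed by 2 hours' incubation at 37 deg C.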
D3 antag – qHTS of D3 Dopamine Receptor Antagonist: qHTS; 2.5% of 360,000 active; D(3) dopamine receptor (Homo sapiens), P35462; D3R cells, DiscoveRx beta-arrestin luminescence, antagonist mode; stronger effect = lower value; max response, negative = inhibition, %; in the data active = max response below about -50%; inconclusive = no clear call, values can overlap the other calls
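Cells expressing the human receptor were seeded at 1500 cells/well, incubated overnight at 37 degrees C in 5% CO2, then exposed to library compounds with dopamine controls for 90 minutes at 37 degrees C before luminescent detection.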
B2AR arrestin – qHTS assay of beta-arrestin-biased ligands of beta2-adrenergic receptor. Beta-2 adrenergic receptor (Homo sapiens), P07550. beta-arrestin recruitment to beta2AR, cell-based reporter. Potency, µM (titrated, usually from 46.1 µM), hits mostly activators. 0.02% of 330,000 active. AID 492947, 2010; active = well fitted activation curve with a large enough effect; inconclusive = small, poorly fitted or top-dose-only effect; also: nearly all actives have a fitted effect of over 65% in size
DRD3 agonist – qHTS of D3 Dopamine Receptor Agonist: qHTS; 0.58% of 410,000 active; AID 652048, 2013; max activation, %; D3R DiscoveRx beta-arrestin cells, luminescence, 90 min; D(3) dopamine receptor (Homo sapiens), P35462; in the data active = max activation above about 30%
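Agonist mode: compounds and dopamine controls were applied to plated cells for 90 min at 37 degrees C after an overnight attachment at 1500 cells/well. Luminescent read-out followed 30 - 60 minutes at room temperature with DiscoveRx detection reagent.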
Large screens that a line does not name were inactive.

COc1ncccc1C(=O)N1CCC(n2nccc2NC(=O)CC(C)C)CC1	D3 antag -52.1
COc1ccc(NC(=O)C(Cc2c[nH]c3ccccc23)NC(=O)OC(C)(C)C)cc1 (centres undefined)	none (no result: TSHR antag, D3 antag, B2AR arrestin)
O=C(N/N=C/c1c(O)ccc2ccccc12)Nc1ccccc1	D3 antag -57.2 (no result: TSHR antag, B2AR arrestin)
COc1cccc(-n2nc(C#N)c(Cl)cc2=O)c1	D3 antag -87
Cc1ccc(C(O)c2ncc(-c3cccc(C(F)(F)F)c3)[nH]2)cc1 (centres undefined)	none (no result: TSHR antag, B2AR arrestin)
CN1CCN(c2ccc(-c3cc(NC=O)c4ncc(-c5ccc(F)cc5)n4c3)cc2)CC1	D3 antag inconclusive (no result: TSHR antag, B2AR arrestin)
COc1cc(NC(=O)C(C)C)ccc1NC(=O)c1ccco1	TSHR antag -93
O=C(O)c1cc(C(=O)O)cc(-c2ccc(/C=c3/sc4nc5ccccc5n4c3=O)o2)c1	none
Cc1nnc(N2CCN(Cc3ccccc3)CC2)[nH]c1=O	D3 antag -54
Cc1cc(C)n(S(=O)(=O)c2ccc(C)c(C)c2)n1	none
COc1cccc(CNC(=O)Cn2c(SCC(=O)Nc3ccc(F)cc3)nc3ccccc32)c1	none (no result: TSHR antag, D3 antag, B2AR arrestin)
CCN(CCCNC(=O)Cn1ncc2c([nH]c3ccc(C)cc32)c1=O)c1cccc(C)c1	TSHR antag -133
Cc1ccc(OCc2nnc(SCC(=O)c3cccs3)n2-c2ccccc2)cc1C	D3 antag -53
CCN1CCN(Cc2ccc(NC(=O)Nc3ccccc3Cl)cc2)CC1	D3 antag -61
CC(C)CC(=O)Nc1ccnn1C1CCN(C(=O)c2ccc(F)cc2Cl)CC1	none
c1ccc(-c2c(-c3ccccc3)n(Cc3ccco3)c3ncnc(NCCCn4ccnc4)c23)cc1	D3 antag -95
Cc1ccc(Cc2c(-c3ccc(C)cc3)nc3c(Cl)cc(C(F)(F)F)cn23)cc1	none (no result: TSHR antag, B2AR arrestin)
CC(C)N1CCN(CC2COc3ccccc3O2)CC1 (centres undefined)	D3 antag -50
CCOC(=O)N1CCN(C2=C(NS(=O)(=O)c3ccc(C)cc3)C(=O)c3ccccc3C2=O)CC1	D3 antag inconclusive
Cn1c(=O)[nH]c(=O)c2c1nc(SCCN1CCCCC1)n2Cc1ccccc1	none
c1ccc2sc(SCSc3nc4ccccc4s3)nc2c1	none
COc1ccc(C(CNC(=O)c2ccc(C)c(S(=O)(=O)N3CCCCC3)c2)N2CCCC2)cc1 (centres undefined)	none (no result: TSHR antag, B2AR arrestin)
Cc1nc2ccn(Cc3cccnc3)c(=O)c2cc1C(=O)N1CCN(c2ccccc2)CC1	none (no result: TSHR antag, D3 antag, B2AR arrestin)
O=C(O)Cn1cc(CN2CCOCC2)c2ccccc21	none
CC(C)(C)c1ccc(OCC(=O)NCCN2CCCC2)cc1	D3 antag -56.6
CCC(C)CN1C(=O)CN(S(C)(=O)=O)CC1(C)C(=O)Nc1c(C)cccc1C (centres undefined)	none (no result: TSHR antag, B2AR arrestin)
CCc1cc(=O)[nH]c(SCC(=O)N2CCC(Cc3ccccc3)CC2)n1	D3 antag -59
Cn1c(NCc2cccc(Br)c2)nc2ccccc21	D3 antag -58.1
O=C(COC(=O)c1cc(S(=O)(=O)N2CCc3ccccc3C2)ccc1Cl)NCc1ccco1	D3 antag -55
CCOc1ccccc1N1CCN(Cc2ccc(OC)c(OC)c2OC)CC1	D3 antag -141
COc1ccccc1N1CCN(C(=O)c2cnn(-c3ccc(C)c(C)c3)c2C2CCN(C(=O)OC(C)(C)C)CC2)CC1	none (no result: TSHR antag, D3 antag, B2AR arrestin)
COCCNC(=O)C1(C)CCCN(Cc2ccc(C)c3ccccc23)C1 (centres undefined)	D3 antag -52 (no result: TSHR antag, B2AR arrestin)
Cc1[nH]n(-c2ccccc2)c(=O)c1C(c1cccc([N+](=O)[O-])c1O)c1c(C)[nH]n(-c2ccccc2)c1=O	D3 antag -70
NS(=O)(=O)c1ccc(N2N=C(c3ccccc3)CC2c2cccc(Br)c2)cc1 (centres undefined)	DRD3 agonist 47
COc1ccc(NC(=O)CCN2CCN(c3ccc(F)cc3)CC2)cc1	D3 antag -98
CCOc1ccc(CCNC(=O)c2nn(C)c3c2CSc2ccc(C)cc2-3)cc1OCC	none (no result: TSHR antag, D3 antag, B2AR arrestin)
C[C@@H]1C[C@@H]2OC(=O)[C@]3(C)[C@H]2[C@@H](OC3(C)O)[C@]2(C)C(=O)C=C[C@H]12 (some centres undefined)	D3 antag -53.2
Cc1c(C(=O)Nc2ccc(Nc3ccccc3)cc2)cccc1[N+](=O)[O-]	none
CN1CCN(c2ccc(CNC(=O)C3(C)Cc4c(-c5ccc6c(c5)OCO6)ccnc4O3)cc2)CC1 (centres undefined)	D3 antag inconclusive (no result: TSHR antag, B2AR arrestin)
O=C(NC1CCCCC1)N1CCN(CCc2ccccc2)CC1	D3 antag -61.4
COc1ccc(OCCN2CCC(C(=O)NC(c3ccccc3)c3ccc4ccccc4n3)CC2)cc1 (centres undefined)	D3 antag -102 (no result: TSHR antag, B2AR arrestin)
COC(=O)c1cc(NS(=O)(=O)c2ccc3c(c2)CCC(=O)N3)cc(C(=O)OC)c1	DRD3 agonist 33
O=c1c2sccc2n(Cc2cc(=O)n3cc(Cl)ccc3n2)c(=O)n1-c1ccccc1	none (no result: TSHR antag, D3 antag, B2AR arrestin)
Cc1ccc(NC(=O)C2CCCN(S(=O)(=O)c3ccc4c(c3)oc(=O)n4C)C2)cc1Cl (centres undefined)	none (no result: TSHR antag, D3 antag, B2AR arrestin)
COc1cc(C(=O)NCC(c2ccc3c(c2)OCO3)N2CCOCC2)cc(OC)c1OC (centres undefined)	none (no result: TSHR antag, D3 antag, B2AR arrestin)
O=C(COc1ccc(Br)cc1)NNC(=S)NCc1ccccc1	D3 antag -68
O=c1c2cc3c(cc2n(Cc2ccc(Cl)cc2)c(=O)n1Cc1nc(-c2ccccc2)no1)OCO3	none (no result: TSHR antag, D3 antag, B2AR arrestin)
CCN(CC)C(=O)[C@H]1CC(CC(=O)NCCCn2ccnc2)C(=O)N2CCc3c([nH]c4ccc(OC)cc34)[C@]12C (some centres undefined)	none
O=C(NCC1CCCO1)c1cccc(F)c1 (centres undefined)	none
CC1=C(C(=O)Nc2cccc(Cl)c2)C2(CCCCCC2)OC1=O	none (no result: TSHR antag, D3 antag, B2AR arrestin)
CCc1ccc(-n2nc3ccc(NC(=O)c4ccc(C#N)cc4F)cc3n2)cc1	none (no result: TSHR antag, D3 antag, B2AR arrestin)
COc1ccc(Cn2c(CO)cnc2SCC(=O)NCc2ccco2)cc1	none (no result: TSHR antag, D3 antag, B2AR arrestin)
O=C(c1ccc(Br)cc1)C(CN1CCOCC1)c1ccccc1 (centres undefined)	D3 antag -87.8
COc1ccc(C(=O)N2CCN(c3nc4c(C)c(Cl)ccc4s3)CC2)c(OC)c1	DRD3 agonist 34 (no result: TSHR antag, D3 antag, B2AR arrestin)
CC1(C(=O)NC2CCN(Cc3ccccc3)CC2)CCN1CCc1ccccc1 (centres undefined)	D3 antag -85.2 (no result: TSHR antag, B2AR arrestin)
COc1ccc(/C(N)=N/OC(=O)CCCN2C(=O)c3ccccc3C2=O)cc1OC	DRD3 agonist 41

Screening data as filed in PubChem.
